Sampled rows, rich in hits. Any-hit rate of the full collection: about 3.3%.
AmpC detergent = blocks E. coli AmpC beta-lactamase in detergent assay. 0.041% of 370,000 active. AmpC hydrolysis of nitrocefin, absorbance 480 nm, 0.01% Triton. AID 485294. Potency, µM (doses to about 114 µM), for the others: top-dose activity change, negative = inhibition, actives largely listed as inhibitors. P00811;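 note: 0% = no-compound wells and -100% = no-enzyme wells; nearly all actives have a fitted effect of over 25% in size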
Target sequence (P00811 whole entry, looked up): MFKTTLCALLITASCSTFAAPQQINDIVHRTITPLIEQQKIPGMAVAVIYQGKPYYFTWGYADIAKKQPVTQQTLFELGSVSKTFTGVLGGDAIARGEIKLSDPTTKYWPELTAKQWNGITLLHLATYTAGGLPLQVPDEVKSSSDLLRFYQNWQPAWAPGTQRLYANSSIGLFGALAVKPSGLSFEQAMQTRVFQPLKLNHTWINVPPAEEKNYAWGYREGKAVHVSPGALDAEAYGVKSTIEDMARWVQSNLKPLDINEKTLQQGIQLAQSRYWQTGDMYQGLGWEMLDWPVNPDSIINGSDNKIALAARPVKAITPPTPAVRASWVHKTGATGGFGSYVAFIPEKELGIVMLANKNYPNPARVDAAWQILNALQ
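20 mM phosphate pH 7.0 + 0.01% (detergent screen) or 0.0001% Triton X-100; 5.3 nM AmpC reagent; cpd preinc 15 min RT; nitrocefin (800 uM stock) to start; A480 q20 s × 4 min; Activity was normalised to no-enzyme and no-compound control wells.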
TbPYK inhibitor = T. brucei pyruvate kinase inhibition. TbPYK enzyme, Kinase-Glo Plus ATP luminescence, 45 min. Potency, µM (top dose mostly 76.8 µM), for the others: top-dose activity, negative = inhibition, usual class: inhibitors. 0.12% of 410,000 active; note: % is set by controls: 0 for no effect and ±100 for the full control effect; nearly all actives have a fitted effect of over 50% in size
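Quantitative HTS: titrated library compounds versus trypanosomal pyruvate kinase in TEA buffer (pH 7.2) containing KCl, MgCl2, BSA and Tween-20. Reactions were initiated with ADP, 130 uM final. Kinase-Glo Plus luminescence was read after 45 min at RT.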
SARS PLP yeast = inhibitors of SARS-CoV papain-like protease in yeast. AID 485353. Potency, µM (top dose mostly 32.9 µM), for inactives: at the top dose activity, positive = growth rescue, usual class: activators. 0.19% of 330,000 active. S. cerevisiae expressing SARS-CoV PLpro, growth rescue; calls by dose curve; note: 0% is about no effect; nearly all actives have a fitted effect of over 55% in size
RE007 growth inh = less growth of the S. pombe RE007 Vpr strain. S. pombe RE007 Vpr strain, BacTiter-Glo ATP luminescence, 24 h. Potency, µM (highest dose often 92.2 µM), inactives show at the highest dose activity change, negative = less growth, hits mostly inhibitors. 0.21% of 360,000 active. AID 651644; active = well fitted falling curve with a large enough effect; inconclusive = small, poorly fitted or top-dose-only effect; inactive = no such curve, though single readings can be large or run the other way; note: % is set by controls: 0 for no effect and ±100 for the full control effect; nearly all actives have a fitted effect of over 50% in size
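Fission yeast RE007 carrying one integrated HIV-1 vpr copy, seeded at OD 0.01 in PMG+AL medium with 23 nL pinned compound. Grown 24 h at 30 degrees; viability read by BacTiter-Glo luminescence after 5 min.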
AmpC inh no detg = AmpC beta-lactamase inhibition without detergent | P00811 | AmpC nitrocefin hydrolysis, absorbance 480 nm, 0.0001% Triton | Potency, µM (series often up to 57.1 µM), for inactives: top-dose activity change, negative = inhibition, most hits filed as inhibitors | 0.52% of 330,000 active | AID 485341;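 note: plate controls were no compound for no effect and no enzyme for full effect; nearly all actives have a fitted effect of over 20% in size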
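20 mM phosphate pH 7.0 + 0.01% (detergent screen) or 0.0001% Triton X-100; 5.3 nM AmpC reagent; cpd preinc 15 min RT; nitrocefin (800 uM stock) to start; A480 q20 s × 4 min; Activity was normalised to no-enzyme and no-compound control wells.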
Sm TGR block = blocks Schistosoma mansoni thioredoxin glutathione reductase. Q962Y6. purified TGR, DTNB reduction, TNB absorbance 405 nm. Potency, µM (highest dose often 114 µM), without a hit: top-dose activity change, negative = inhibition, actives largely listed as inhibitors. 3% of 360,000 active. AID 485364; note: % is set by controls: 0 for no effect and ±100 for the full control effect; nearly all actives have a fitted effect of over 60% in size
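TGR 20 nM + NADPH 100 uM (dispensed conc.), cpd preinc 15 min RT; start with NADPH (500 uM addition) then DTNB (15 mM addition). Kinetic TNB absorbance, 405 nm filter. Four-parameter Hill fit across titration.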
* marks the source's active call; other numbers are inactive results; u = inconclusive; x = no result given; [ ] = remark or other dose. Unless noted, calls come from the whole dose curve; as a rule, active = well fitted curve in the direction sought with a large enough effect; inconclusive = small, poorly fitted or top-dose-only effect, or another doubt; inactive = no such curve, though single readings can be large; an effect the other way counts as inactive or inconclusive. Potency is the fitted concentration of half-maximal effect.

SMILES	AmpC detergent	TbPYK inhibitor	SARS PLP yeast	RE007 growth inh	AmpC inh no detg	Sm TGR block
COc1ccc(-n2nc3cc(C)c(N)c(Br)c3n2)cc1	-3%	u	-3%	0%	-17%	40µM*
O=C(CCN1C(=O)C2C3C=CC(C3)C2C1=O)NCCN1CCCc2ccccc21 (stereo not drawn)	-11%	11%	1%	4%	2%	u
CCn1c(SCC(=O)NCc2ccco2)nnc1-c1cccs1	-3%	-2%	2%	-2%	8%	10µM*
O=C(CSc1ccc2nnc(-c3ccc(F)cc3)n2n1)NCc1ccco1	-2%	-2%	0%	3%	-5%	45µM*
OCCCNC(=S)Nc1ccc(Br)cc1Cl	10%	3%	0%	24%	-8%	3.2µM*
O=C(CBr)c1ccc([N+](=O)[O-])c(CS(=O)(=O)c2ccc(Cl)cc2)c1	1%	-3%	-3%	x	-37%	5µM*
O=C(Cc1ccccc1)c1ccc2c(c1)OCCO2	-9%	-8%	-2%	1%	-27%	x
O=S(=O)(c1ccccc1)c1nnn2c1nc(NC1CCCCC1)c1sccc12	1%	1%	x	x	x	-1%
COC(=O)c1ccc2nc(-c3ccco3)c(Cc3ccc(OC)cc3C)n2c1	x	14µM*	x	-3%	x	x
Cc1ccc(CNC(=O)CCC2CCCN(C(=O)CCC(F)(F)F)C2)o1 (stereo not drawn)	6%	-8%	0%	7%	28%	13µM*
O=C(CSc1nc2c(c(=O)n1-c1ccc(Cl)cc1)SCC2)NCc1ccco1	0%	-9%	x	8%	x	u
COc1ccc(Cn2ccnc2SCC(=O)Nc2ccc(C)cc2C)cc1	-2%	-5%	x	x	x	1%
CC(C)c1ccc(NC(=O)c2cc3c(s2)-c2ccccc2SC3)cc1	9%	-3%	x	x	x	12%
COc1ccc2[nH]c(=O)c(CN(C3CCCCC3)C(c3nnnn3Cc3ccco3)C(C)C)cc2c1 (stereo not drawn)	-8%	-19%	-2%	8%	-33%	13µM*
O=C(CSC1=NS(=O)(=O)c2cc(F)ccc2N1)Nc1ccccc1	0%	0%	-2%	6%	-11%	-2%
O=C(Nc1cccc(-c2nc3ccccc3[nH]2)c1)c1cccc(NC(=O)c2ccco2)c1	u	6%	3%	-10%	3.2µM*	-16%
O=S(=O)(Nc1ccc(F)c(Cl)c1)c1ccc(Br)s1	1%	-5%	x	x	x	-33%
Cc1ccc(NC(=O)Nc2nnc(SCC(=O)N3CCCCC3)s2)cc1	0%	3%	x	x	x	1%
Cc1cccc(NC(=O)C2CCN(S(=O)(=O)c3ccc4c(c3)CCCN4C(=O)C3CCC3)CC2)c1	-2%	0%	x	x	x	4%
O=C(O)CNC(=O)CNC(=O)CNC(=O)CSC(=O)c1ccccc1	x	4%	x	x	x	x
COc1ccc(CCNC(=O)Cc2ccc(NC(=O)N3CCSc4ncccc43)cc2)cc1OC	17%	4%[15.4 µM]	x	x	x	7%
O=C(CCCN1CCOCC1)c1ccc2c(c1)OCCO2	2%	2%	-3%	1%	-6%	-22%
O=C(CCSc1ccc(Cl)cc1)c1ccco1	1%	-2%	-1%	-14%	-14%	1µM*
COC(=O)CSC1=NS(=O)(=O)c2ccccc21	1%	22µM*	-9%	-17%	-13%	2.5µM*
COc1ccc(C2C(C(=O)/C=C/c3ccco3)=C(O)C(=O)N2CCN2CCOCC2)cc1 (stereo not drawn)	u	-10%	10%	-6%	-3%	14µM*
SMILES	AmpC detergent	TbPYK inhibitor	SARS PLP yeast	RE007 growth inh	AmpC inh no detg	Sm TGR block
COc1cc(/C=C(\C#N)C(=O)Nc2ccccn2)ccc1O	-1%	-7%	2%	-5%	-7%	14µM*
CSCc1ccc(C(=O)N2CCCC(Nc3ccc4c(c3)OCCO4)C2)o1 (stereo not drawn)	u	-14%	6%	1%	-9%	28µM*
CCOC(=O)c1ccc(-c2ccc(CO)o2)cc1	u	-13%	-6%	-23%	-35%	35µM*
O=C(CSc1nnc(-c2cccnc2)n1Cc1ccco1)c1ccc2ccccc2c1	u	-4%	-1%	-4%	57%	22µM*
Cc1nn(CC(=O)Nc2ccc3c(c2)nc2n3CCN(C3CCCCC3)C2)c(=O)c2ccccc12	-8%	0%	0%	-8%	54%	18µM*
CCN1CCN(c2ccc([N+](=O)[O-])c(Sc3nc4ccccc4[nH]3)c2)CC1	1%	0%	-2%	0%	55%	0%
Cc1ccc(C)c(N(C)C(=O)CCS(=O)(=O)c2cccc3nonc23)c1	-8%	6%	-1%	-8%	12%	20µM*
Oc1ccc(NC(=S)N=Nc2c(O)[nH]c3ccc(Br)cc23)cc1	2%	1%	1%	-6%	18µM*	-9%
CC(C)=NOc1cc(NC(=O)CCl)cc([N+](=O)[O-])c1	-7%	-11%	-3%	-23%	-27%	11µM*
CC1CCN(S(=O)(=O)c2ccc3c(c2)oc(=O)n3CC(=O)NC(C)c2ccccc2)CC1 (stereo not drawn)	-4%	-1%	x	x	x	2%
CCOC(=O)C=C(C(=O)OCC)C(=O)OCC	3%	u	-1%	11%	-3%	1.6µM*
C/C=C\C(=O)Nc1cccc(C2=NOC3(C2)C[C@@H](C(N)=O)N(C(=O)c2ccccc2)C3)c1 (stereo partly drawn)	-2%	7%	5%	1%	35%	5%
O=C(Nc1ccccn1)c1nc(-c2ccccc2)n(-c2ccccc2)n1	4%	3%	3%	11%	0%	0%
CC(C)N1C(=O)/C(=C/C=C/c2ccco2)C(=O)N(Cc2ccco2)C1=O	-10%	-7%	1%	-18%	-23%	3.5µM*
Cc1nc2ncnn2c(C)c1CCC(=O)NCCCN1CCN(c2cccc(Cl)c2)CC1	-1%	6%	-1%	-1%	45%	79µM*
COc1ccc(C(=O)NCCn2cc(SCc3cccc(F)c3)c3ccccc32)cc1OC	2%	6%	x	x	x	-1%
O=C(O)c1ccc2cccnc2n1	-2%	-6%	-1%	9%	-12%	32µM*
COc1cccc(-n2nc(C(N)=O)c(O)cc2=O)c1	0%	3%	0%	3%	-21%	6%

Screening results deposited in PubChem BioAssay by National Center for Advancing Translational Sciences (NCATS).
